DT40 TDP1 CPT: DT40-hTDP1 cell growth loss with CPT; chicken DT40 Tdp1-/-;hTDP1 cells + 20 nM CPT, ATP luminescence, 48 h; Potency, µM (series often up to 46.2 µM), inactives show at the highest dose activity change, negative = growth inhibition, most hits filed as inhibitors; 420,000 tested, 12% active; also: potency is read from the fitted curve at half-maximal effect; nearly all actives have a fitted effect of over 55% in size
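Chicken DT40 Tdp1-/- cells stably complemented with human TDP1 were seeded at 400 cells/well in medium containing 20 nM camptothecin, exposed to pin-transferred compounds, and grown at 37 °C for at least 48 hr. Viability was read as ATP luminescence.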
IL-1B inflam inh: inhibitors of inflammasome signaling (IL-1 beta secretion); THP-1 LPS/ATP IL-1B secretion, AlphaLISA, 16 h; active compounds read low; activity change, % at 57.5 µM; 360,000 tested, 4.7% active; in the data active = activity change below about -50%; inconclusive = mostly about -30% to -49%
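THP-1 cells pretreated 1 hr with compounds (up to 57.5 uM final), then stimulated with LPS (250 ng/mL final) plus ATP (1.25 mM final); secreted IL-1B measured by AlphaLISA after 16 hr, decreased signal indicating inhibition.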
HT1080-NT tox: kills 2HG-producing HT-1080-NT fibrosarcoma cells. Potency, µM (highest dose often 46.1 µM), without a hit: at the highest dose activity, negative = less viability, most hits filed as cytotoxic. 360,000 tested, 1.6% active. HT-1080-NT fibrosarcoma viability, CellTiter-Glo ATP luminescence, 48 h;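 also: NT is the 2HG producing partner of a matched IDH1 knockdown line; potency is read from the fitted curve at half-maximal effect; 0% = DMSO-treated cells and -100% = media-only wells without cells; nearly all actives have a fitted effect of over 55% in size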
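HT-1080-NT; 750 cells/well; 5% FBS RPMI; 48 h compound, 37 degrees C; CellTiter-Glo luminescence; curve fitting and curve-class assignment.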
TDP1 cell noCPT: qHTS for Inhibitors of human tyrosyl-DNA phosphodiesterase 1 (TDP1): qHTS in cells in absence of CPT; DT40 Tdp1-/- hTDP1 cells, no CPT, ATP luminescence, 48 h; Potency, µM (top dose mostly 46.2 µM), without a hit: top-dose activity change, negative = growth inhibition, hits mostly inhibitors; 420,000 tested, 15% active; also: potency is read from the fitted curve at half-maximal effect; nearly all actives have a fitted effect of over 55% in size
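Compound effects on proliferation are scored in DT40 Tdp1-/-;hTDP1 cells in the absence of CPT. ATP levels (CellTiter-Glo luminescence) are recorded after a ≥48 hr, 37 °C incubation.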
HT1080 IDH1KD tx: kills HT-1080 cells with IDH1 knockdown; HT-1080 IDH1 knockdown viability, ATP luminescence, 48 h; 360,000 tested, 2% active; Potency, µM (titrated, usually from 46.1 µM), for inactives: at the highest dose activity, negative = toxicity, usual class: cytotoxic;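 also: potency is read from the fitted curve at half-maximal effect; 0% = DMSO wells and -100% = cell-free medium wells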
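IDH1KD HT-1080 cells, 750/well, RPMI + 5% FBS; compound pinned after 2 h settling; 48 h, 37 °C; CellTiter-Glo luminescence; % activity normalised to DMSO and no-cell wells; curves fitted, classed by r2 and efficacy.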
uPA surface inh: cell surface uPA generation inhibition. Potency, µM (doses to about 38.3 µM), inactives show at the highest dose activity change, negative = inhibition, most hits filed as inhibitors. cell surface uPA generation assay, qHTS. 330,000 tested, 0.31% active; active = well fitted inhibition curve with a large enough effect; inconclusive = small, poorly fitted or top-dose-only effect; inactive = no such curve, though single readings can be large or run the other way; tested in mouse RAW 264.7 cells; also: potency is read from the fitted curve at half-maximal effect; nearly all actives have a fitted effect of over 55% in size
* marks the source's active call; other numbers are inactive results; ? = inconclusive; nt = not tested or not shown; ! = not active in a repeat; [ ] = another dose, or the depositor's remark. Shown are actives, neighbours in structure and some others; about 19% of the full set was active somewhere. Unless noted, calls follow the shape of the dose curve; as a rule, active = well fitted curve in the direction sought with a large enough effect; inconclusive = small, poorly fitted or top-dose-only effect, or another doubt; inactive = no such curve, though single readings can be large; an effect the other way counts as inactive or inconclusive. Unless noted, % is scaled to controls: 0 for no effect and ±100 for the full control effect.

SMILES	DT40 TDP1 CPT	IL-1B inflam inh	HT1080-NT tox	TDP1 cell noCPT	HT1080 IDH1KD tx	uPA surface inh
Nc1ccc2c3c(ccc([N+](=O)[O-])c13)CC2	?	?	-0.1%	7.31µM*	-2.9%	nt
CC(=O)NC(c1cccc(F)c1)c1nc(-c2cc3ccccc3o2)cs1 (stereo not given)	?	35.7	?	20.6µM*	?	nt
Cc1ccccc1NC(=O)c1nnn(-c2ccc3c(c2)OCCO3)c1N	0.9%	-64.8*	-21.0%	?	-0.3%	0.1%
Cc1cc(N2CCCCC2)nc2ccc(NC(=O)c3ccc(F)cc3)cc12	20.6µM*	nt	nt	14.6µM*	nt	nt
CC(=O)Oc1ccc(N(c2ccccc2)S(=O)(=O)c2ccc(C)cc2)cc1	?	-4.7	-8.7%	?	-1.7%	-21.9%
Cc1c(C(=O)NCc2cccnc2)oc2ccc(S(=O)(=O)N3CCCCC3)cc12	10µM*	-4.5	?	14.1µM*	14.1µM*	nt
CCN1CCN(C(=O)c2ccc(CNS(=O)(=O)c3cccc(OC)c3)cc2)CC1	?	16.5	-1.2%	-28.8%	8.0%	-6.1%
Cc1ccc(-c2ccc(=O)n(CCC(=O)N3CCN(c4cccc(C)c4)C(C)C3)n2)cc1 (stereo not given)	?	?	1.8%	?	-13.5%	16.8%
O=C(NCCC1CCCCN1S(=O)(=O)c1ccc(F)cc1)C(=O)Nc1ccccc1 (stereo not given)	?	-8.2	4.2%	18.4µM*	11.0%	1.2%
O=C(NCc1ccc(F)cc1F)Nc1cnccc1C(F)(F)F	-14.1%	0.4	3.2%	?	-4.7%	14.1%
CC1(C2CC2)NC(=O)N(CC(=O)NCc2ccc(Cl)cc2Cl)C1=O (stereo not given)	-2.8%	7.1	-4.9%[9.24 µM]	16.3%	-2.8%	13.6%
CCOc1cc(/C=C2\C(=O)N(Cc3ccc(C)cc3)C(C)=C2C(=O)OC)ccc1O	?	-22.4	?	?	?	-11.0%
Cc1ccc(C(=O)N2CC3(C(C)C)CN(C(=O)c4ccc(C)cc4)CC(C(C)C)(C2)C3=O)cc1	?	30.7	6.0%	14.6µM*	7.2%	5.3%
COc1ccc2c(CN(Cc3ccccc3)Cc3ccccc3)cc(=O)oc2c1	16.4µM*	24.7	-18.7%	?	-17.0%	nt
COc1ccc(C=O)cc1COc1ccc2c(c1)OCO2	3.66µM*	47.4	?	4.61µM*	23.1µM*	-4.9%
Cc1ccc(S(=O)(=O)NCC(c2cccnc2)N2CCN(Cc3ccccc3)CC2)cc1 (stereo not given)	-25.4%	-9.6	-14.5%	-27.4%	0.3%	0.8%
CCN(CC)CCn1c2c(c(SCC(=O)Nc3nccs3)nc1=O)CCCC2	1.8%	-21.1	-6.2%	-6.1%	-11.4%	-26.0%
CCCCOCCCNC(=O)C[C@@H]1C[C@@]2(C(=O)OC)CC(C)(C)CC=C2N(Cc2cccc3ccccc23)C1=O	?	-5.1	?	?	20.6µM*	nt
CCCCn1nnnc1C(c1cc2ccccc2o1)N1CCN(c2c(C)cccc2C)CC1 (stereo not given)	?	4.2	10.5%	18.4µM*	15.9%	nt
COC(=O)c1ccc(-n2c(/C=C\c3cccc(Br)c3)nc3ccccc3c2=O)cc1	5.17µM*	nt	nt	2.91µM*	nt	nt
CCN(CC)c1c([N+](=O)[O-])c(=O)n(C)c2ccccc12	6.5%	0.0	0.6%	?	-6.7%	-0.9%
Cc1cc(N2CCN(C)CC2)nc2ccc(NC(=O)CCC(=O)NCCc3ccc(Cl)cc3)cc12	7.4%	38.0	3.4%	?	27.2%	1.2%
O=C(c1cc(C(F)(F)F)cc(C(F)(F)F)c1)N1CCC2(CC1)CN(c1ccccc1)C2	?	nt	nt	13µM*	nt	nt
COc1ccc(NC(=O)NC2(C(=O)N3CCN(C)CC3)CCCCC2)cc1	2.1%	19.9	10.9%	-3.7%	18.3%	-0.9%
CSc1ccc(C(O)c2ncc(-c3ccccc3F)[nH]2)cc1 (stereo not given)	29.1µM*	52.7	-1.8%	?	-17.0%	nt
SMILES	DT40 TDP1 CPT	IL-1B inflam inh	HT1080-NT tox	TDP1 cell noCPT	HT1080 IDH1KD tx	uPA surface inh
OC[C@@H](O)[C@@H](O)[C@H](O)[C@H](O)CO	-2.3%	13.1	29.5%	-0.6%	18.9%	26.7%
CCN(CC)CCNC(=O)c1ccc2c(=O)n(C3CCCC3)c(=S)[nH]c2c1	?	5.6	?	-29.4%	20µM*	nt
CC1CN(C(=O)N2CCC(C(=O)NCCCc3ccccc3)CC2)c2cc(Cl)ccc2O1 (stereo not given)	18.4µM*	nt	nt	13µM*	nt	nt
O=C(Nc1cccc(-c2cn3ccccc3n2)c1)c1cccc(Cl)c1	?	-103.9*	?	18.4µM*	?	-7.0%
O=C(Cc1ccc(Br)cc1)OCC(=O)c1ccc[nH]1	4.8%	3.0	2.9%	9.0%	-1.1%	3.6%
Cc1cc(O)c(C(C)C)cc1N=Cc1ccc([N+](=O)[O-])cc1	7.31µM*	0.4	0.0%	16.4µM*	-0.2%	?
COc1ccccc1-c1noc(-c2ccc(N3CCOCC3)c([N+](=O)[O-])c2)n1	20.6µM*	nt	nt	13µM*	nt	nt
NC(=O)CC(NC(=O)c1ccccc1)c1ccc(N2CCCCCCC2)c([N+](=O)[O-])c1 (stereo not given)	8.2µM*	6.4	18.0%	9.2µM*	0.2%	-8.6%
Cc1cc(C)c(C#N)c(Oc2ccccc2Br)n1	8.3%	35.9	0.1%	-4.3%	1.8%	4.8%
COc1ccc2nc(SCC(=O)NC3CCCC3)c(C)cc2c1	16.4µM*	65.4	?	16.4µM*	5.8µM*	-6.4%
COc1ccc(-n2nc3c(N4CCCC(C(=O)NCc5ccccc5C)C4)nnc(C)c3c2C)cc1 (stereo not given)	2.91µM*	nt	nt	5.17µM*	nt	nt
O=C(CCC1CCCCC1)Nc1cccnc1	-8.0%	12.7	4.7%	-22.7%	2.2%	-8.5%
CCOCCn1c(CN(Cc2ccccc2)Cc2ccccc2)nc2c1c(=O)n(C)c(=O)n2C	?	12.1	-19.8%	?	-2.8%	-5.3%
COc1ncc2nc(-c3ccc(F)cc3)c(=O)n(C[C@H]3CCCO3)c2n1	6.9%	nt	nt	-11.4%	nt	nt
CCOc1ccccc1C1CC(=O)Nc2cc(OC)c(OC)cc21 (stereo not given)	?	45.6	-1.7%	?	-18.1%	-3.7%
CN1CCN(c2ncnc3c2ncn3[C@H]2CN(C)C[C@@H](CO)O2)CC1	-18.8%	-6.0	19.7%	-25.6%	?	nt
NC(=O)CC(NC(=O)c1cccc(Br)c1)c1ccc(N2CCCCCC2)c([N+](=O)[O-])c1 (stereo not given)	5.8µM*	6.2	6.4%	6.51µM*	2.5%	-6.8%

Screening data deposited in PubChem BioAssay by National Center for Advancing Translational Sciences (NCATS).
